The nature of experiment [1]: Immunotoxin (HA22) sensitization/mitigation study. Vehicle arm (PBS) (AID 1159510).
Experiment [2] is described as follows: Immunotoxin (SS1P) sensitization/mitigation study. Vehicle arm (DMEM) (AID 1159513).

Where “and” joins values, the source holds several entries; their conditions need not be identical. Equal values may be shown once. Calls of active or inactive are those of the source. No rule for the calls is given here.
Potency is read from the fitted curve at half-maximal effect.

`Cc1ccc2c(c1)C(=O)[C@@]1(O)CCN(c3ccccc3)C1=N2`: the Potency entry in experiment [1] and in experiment [2] was “inactive” throughout.
Turning to `CO[C@H]1C=CC=C(C)C(=O)NC2=CC(=O)C(NCCN(C)C)=C(C[C@@H](C)C[C@H](OC)[C@@H](O)[C@@H](C)C=C(C)[C@@H]1OC(N)=O)C2=O`, the Potency in experiment [1] is 0.0059 µM (active); in experiment [2], 3.32 µM (active).
The matching figures for `CN(C)C(=O)c1ccc(S(=O)(=O)c2ccc(NC(=O)[C@@](C)(O)C(F)(F)F)c(Cl)c2)cc1`: 1.66 µM (active) and “inactive”.
On the same counts, the results for `CC(=O)OCCN1C(=O)c2c(C)nc3ccc(S(=O)(=O)N4CCOCC4)cc3c2C1=O` are “inactive” and “inactive”.
On the same counts, the results for `Nc1ccc(C(=O)c2cc3c(ccc4ccccc43)[nH]2)cc1` are 0.743 µM (active) and 1.18 µM (active).
As to `COc1ncc(-c2ccc3nccc(-c4ccnnc4)c3c2)cc1NS(=O)(=O)c1ccc(F)cc1F`, the values for the Potency in experiment [1] and in experiment [2] were 0.418 µM (active) and 0.235 µM (active), respectively.
The matching figures for `CCc1cc(Nc2nccc(-c3c(-c4ccc(OC)c(C(=O)Nc5c(F)cccc5F)c4)nc4ccccn34)n2)c(OC)cc1N1CCC(N2CCN(S(C)(=O)=O)CC2)CC1`: 3.72 µM (active) and “inactive”.
The matching figures for `COc1cc2ncn(-c3cc(OCc4ccccc4C(F)(F)F)c(C(N)=O)s3)c2cc1OC`: 0.296 µM (active) and 0.166 µM (active).
The matching figures for `O=C(C=Cc1cccnc1)NCCCCC1CCN(C(=O)c2ccccc2)CC1`: “inactive” and “inactive”.
Consider `CC(C)(C)c1[nH]cnc1C=c1[nH]c(=O)c(=Cc2ccccc2)[nH]c1=O`, for which the figures for the Potency in experiment [1] and in experiment [2] were 0.0074 µM (active) and 0.0118 µM (active), respectively.
As to `CCCCCN(CCC12CC3CC(CC(C3)C1)C2)C(=O)NCCCc1ccncc1`, the Potency in experiment [1] was 11.8 µM (active); in experiment [2] it was 23.5 µM (active).
For `Nc1ccccc1NC(=O)c1ccc(CNc2nccc(-c3cccnc3)n2)cc1`, the Potency was 0.132 µM (active) in experiment [1] and 0.187 µM (active) in experiment [2].
The matching figures for `CCOC(=O)C1=C[C@@]2(CC)CCCN3CCc4c(n1c1ccccc41)[C@H]32`: “inactive” and “inactive”.
The matching figures for `CN1CCC(CNc2ccc3ncc(-c4cccc(OC(F)(F)F)c4)n3n2)CC1`: 20.9 µM (active) and 16.6 µM (active).
On the same counts, the results for `COCCNCCCn1c(C(=O)CF)c(-c2ccc(C)cc2)c2c(N)ncnc21` are “inactive” and “inactive”.
With `Nc1ccccc1NC(=O)c1ccc(CNC(=O)OCc2cccnc2)cc1`, the Potency in experiment [1] is 0.526 µM (active); in experiment [2], 5.9 µM (active).
The matching figures for `Cc1cc(Nc2nc(N[C@@H](C)c3ncc(F)cn3)ncc2Cl)n[nH]1`: “inactive” and “inactive”.
The matching figures for `Cc1nc(N)sc1-c1ccnc(Nc2ccc(N3CCOCC3)cc2)n1`: 5.9 µM (active) and 18.7 µM (active).
The matching figures for `Cc1ccnc(NS(=O)(=O)c2ccc(NC(=O)Nc3ccc(S(=O)(=O)Nc4nccc(C)n4)cc3)cc2)n1`: 16.6 µM (active) and 18.7 µM (active).
Consider `O=C(O)c1ccc2cc(-c3ccc(O)c(C45CC6CC(CC(C6)C4)C5)c3)ccc2c1`, for which the Potency in experiment [1] is 0.0935 µM (active); in experiment [2], 18.7 µM (active).
Turning to `CCNC(=O)c1noc(-c2cc(C(C)C)c(O)cc2O)c1-c1ccc(CN2CCOCC2)cc1`, the Potency in experiment [1] was 0.0015 µM (active); in experiment [2], 0.0021 µM (active).
In the case of `CCOc1cc2ncc(C#N)c(Nc3ccc(OCc4ccccn4)c(Cl)c3)c2cc1NC(=O)/C=C/CN(C)C`, the Potency in experiment [1] was 4.69 µM (active); in experiment [2], 0.935 µM (active).
On the same counts, the results for `Nc1ccc(-c2ccc3ncc4ccc(=O)n(-c5cccc(C(F)(F)F)c5)c4c3c2)cn1` are 0.0187 µM (active) and 0.0526 µM (active).
On the same counts, the results for `COc1c(C)cnc(Cn2cnc3c(Cl)nc(N)nc32)c1C` are 0.0187 µM (active) and 0.0105 µM (active).
On the same counts, the results for `COc1cc2ncnc(Nc3ccc(F)c(Cl)c3)c2cc1NC(=O)C=CCN1CCCCC1` are 9.35 µM (active) and 18.7 µM (active).
For `CCOc1ccn(-c2ccc(F)cc2)c(=O)c1C(=O)Nc1ccc(Oc2ccnc(N)c2Cl)c(F)c1`, the Potency was 18.7 µM (active) in experiment [1] and 23.5 µM (active) in experiment [2].
With `Cc1ccc(F)c(NC(=O)Nc2ccc(-c3cccc4[nH]nc(N)c34)cc2)c1`, the Potency in experiment [1] is 5.26 µM (active); in experiment [2], 13.2 µM (active).
On the same counts, the results for `NC(=O)c1ccc(-c2nc(-c3ccc4c(c3)OCO4)c(-c3ccccn3)[nH]2)cc1` are “inactive” and “inactive”.
Take `Cc1cccc(C#Cc2ccccc2)n1`: the Potency result in experiment [1] and in experiment [2] was “inactive” each time.
On to `N#CCNC(=O)c1ccc(-c2ccnc(Nc3ccc(N4CCOCC4)cc3)n2)cc1`, for which the Potency is 5.26 µM (active) in experiment [1] and 16.6 µM (active) in experiment [2].
On the same counts, the results for `COc1cccc2nc(-c3cccs3)nc(NN3C(=O)C=C(C)C3=O)c12` are 0.0166 µM (active) and 5.9 µM (active).
The matching figures for `OCCC#Cc1nc(-c2ccc(F)cc2)c(-c2ccncc2)n1CCCc1ccccc1`: 23.5 µM (active) and 18.7 µM (active).
The matching figures for `CCCS(=O)(=O)Nc1ccc(F)c(C(=O)c2c[nH]c3ncc(Cl)cc23)c1F`: 20.9 µM (active) and 16.6 µM (active).
As to `CC(C)(C)c1cnc(CSc2cnc(NC(=O)C3CCNCC3)s2)o1`, the Potency in experiment [1] was 0.0332 µM (active); in experiment [2] it was 0.0526 µM (active).
`C=CC(=O)Nc1cccc(Oc2nc(Nc3ccc(N4CCN(C)CC4)cc3OC)ncc2Cl)c1`: the figures for the Potency in experiment [1] and in experiment [2] were 16.6 µM (active) and 23.5 µM (active), respectively.
The matching figures for `COc1nc(C)cnc1NS(=O)(=O)c1cccnc1-c1ccc(-c2nnco2)cc1`: “inactive” and “inactive”.
The matching figures for `COc1cc2nc(N3CCCN(C)CC3)nc(NC3CCN(Cc4ccccc4)CC3)c2cc1OC`: 2.09 µM (active) and 13.2 µM (active).
The matching figures for `CC1(O)CC(c2nc(-c3ccc4ccc(-c5ccccc5)nc4c3)c3c(N)nccn23)C1` (stereo not given): 29.6 µM (active) and 18.7 µM (active).
`O=C(O)CC/C=C\CC[C@H]1[C@@H](N2CCCCC2)[C@@H](O)C[C@@H]1OCc1ccc(-c2ccccc2)cc1`: the Potency result in experiment [1] and in experiment [2] was “inactive” each time.
`CN(c1ncccc1CNc1nc(Nc2ccc3c(c2)CC(=O)N3)ncc1C(F)(F)F)S(C)(=O)=O`: the Potency is 1.48 µM (active) in experiment [1] and 2.96 µM (active) in experiment [2].
On the same counts, the results for `C[C@@H](O[C@H]1OCCN(Cc2n[nH]c(=O)[nH]2)[C@@H]1c1ccc(F)cc1)c1cc(C(F)(F)F)cc(C(F)(F)F)c1` are 14.8 µM (active) and 18.7 µM (active).
The matching figures for `CCCCCCCCCCCCCC(=O)N[C@H](CO)[C@H](O)c1ccc([N+](=O)[O-])cc1`: 16.6 µM (active) and 23.5 µM (active).
On the same counts, the results for `CC(C)Oc1cc(Nc2nc(N[C@@H](C)c3ccc(F)cn3)ncc2Cl)[nH]n1` are 20.9 µM (active) and 20.9 µM (active).
For `CC(C)[C@H](CO)Nc1nc(Nc2ccc(C(=O)O)c(Cl)c2)c2ncn(C(C)C)c2n1`, the Potency entry in experiment [1] and in experiment [2] was “inactive” throughout.
On to `CC[C@@H](C)[C@H](NC(=O)[C@H](CC1CCCCC1)NC(=O)c1ccno1)C(=O)N1CCC2(CCc3ccccc32)CC1`, for which, in experiment [1], the Potency result is “inactive”. For the same compound, the Potency in experiment [2] is 16.6 µM (active).
As for `Cc1ccc(C(=O)Nc2cccc(C(F)(F)F)c2)cc1-c1ccc2nc(NCCN3CCOCC3)ncc2c1`, the figures for the Potency in experiment [1] and in experiment [2] were 14.8 µM (active) and 13.2 µM (active), respectively.
The matching figures for `CC(=O)OCC(=O)[C@@]1(O)[C@H](C)C[C@H]2[C@@H]3C=C(C)C4=Cc5c(cnn5-c5ccccc5)C[C@]4(C)[C@@H]3[C@@H](O)C[C@@]21C`: 1.32 µM (active) and 26.4 µM (active).
The matching figures for `CN([C@@H](Cc1ccc(OS(=O)(=O)c2cccc3cnccc23)cc1)C(=O)N1CCN(c2ccccc2)CC1)S(=O)(=O)c1cccc2cnccc12`: “inactive” and “inactive”.
For `OCCn1cc(-c2cnc3nnn(Cc4ccc5ncccc5c4)c3n2)cn1`, the Potency result in experiment [1] and in experiment [2] was “inactive” throughout.
For `O=C(Nc1ccc(F)c(C(F)(F)F)c1)Nc1nnc(-c2ccncc2)s1`, the Potency in experiment [1] was 2.09 µM (active); in experiment [2], 5.9 µM (active).
Regarding `CCN(CC)CCn1c(=O)c(Cc2ccc(OC)cc2)nc2ccccc21`, the Potency result in experiment [1] and in experiment [2] was “inactive” in each case.
With `CC(C)C(=O)Nc1ncc(-c2cc(C(F)F)nn2-c2c(Cl)cccc2Cl)s1`, the results for the Potency in experiment [1] and in experiment [2] were 11.8 µM (active) and 18.7 µM (active), respectively.
The matching figures for `c1ccc2c(-c3cnn4cc(-c5ccc(N6CCNCC6)cc5)cnc34)ccnc2c1`: 14.8 µM (active) and 18.7 µM (active).
On to `O=C(NCCCNc1nc(Nc2cccc(NC(=O)N3CCCC3)c2)ncc1I)c1cccs1`, for which the Potency in experiment [1] is 11.8 µM (active) and 3.32 µM (active); in experiment [2], 20.9 µM (active) and 23.5 µM (active).
On to `C[C@H](NC(=O)Cc1cc(F)cc(F)c1)C(=O)N[C@@H]1C(=O)N(C)c2ccccc2-c2ccccc21`, for which the Potency result in experiment [1] and in experiment [2] was “inactive” in each case.
Take `C#Cc1cccc(Nc2ncnc3cc(OC)c(OCCCCCCC(=O)NO)cc23)c1`: the Potency in experiment [1] was 0.132 µM (active); in experiment [2], 0.526 µM (active).
On the same counts, the results for `Cn1c(Nc2ccc(C(F)(F)F)cc2)nc2cc(Oc3ccnc(-c4ncc(C(F)(F)F)[nH]4)c3)ccc21` are 11.8 µM (active) and 23.5 µM (active).
The matching figures for `Cc1n[nH]c(C)c1Cc1sc2c(c1C(=O)N1C[C@H](O)CO1)c(=O)n(C)c(=O)n2CC(C)C`: 0.0019 µM (active) and “inactive”.
For `COc1cc2c(cc1OC)CC(=O)N(CCCN(C)C[C@H]1Cc3cc(OC)c(OC)cc31)CC2`, the Potency entry in experiment [1] and in experiment [2] was “inactive” throughout.
`CCC(=O)N1CCN(c2ccc(-n3c(=O)ccc4cnc5ccc(-c6cnc7ccccc7c6)cc5c43)cc2C(F)(F)F)CC1`: the Potency is 4.18 µM (active) in experiment [1] and 0.0209 µM (active) in experiment [2].
The matching figures for `O=C(NOC[C@H](O)CO)c1ccc(F)c(F)c1Nc1ccc(I)cc1F`: “inactive” and “inactive”.
On the same counts, the results for `COc1cc(OC2CCN(C)CC2)ccc1Nc1ncc2c(n1)n(C1CCCC1)c(=O)n2C` are 10.5 µM (active) and 16.6 µM (active).
`CC1=C[C@@H]2[C@@H]([C@@H](O)C[C@@]3(C)[C@H]2C[C@@H](C)[C@]3(O)C(=O)CO)[C@@]2(C)Cc3cnn(-c4ccccc4)c3C=C12`: the Potency in experiment [1] is 1.66 µM (active); in experiment [2], 23.5 µM (active).
For `Cn1cc(-c2ccc3nnc(C(F)(F)c4ccc5ncccc5c4)n3n2)cn1`, the Potency entry in experiment [1] and in experiment [2] was “inactive” throughout.
In the case of `COC(=O)[C@]12CCC(C)(C)C[C@@H]1[C@@H]1C(=O)C=C3[C@@]4(C)C=C(C#N)C(=O)C(C)(C)[C@@H]4CC[C@@]3(C)[C@]1(C)CC2`, the figures for the Potency in experiment [1] and in experiment [2] were 0.526 µM (active) and 0.833 µM (active), respectively.

The values above are taken from PubChem BioAssay (NCATS).
